Source: PubChem BioAssay (NCI)
Compounds without any hit were thinned out: in the full panel of roughly 83,000, 20% have a hit.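 How to read the values: 0–100, growth inhibition (40 = 60% inhibited); 0, no net growth; -100 to 0, cell death (-40 = 40% of starting cells died; -100 = all dead).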 The source made the active and inactive calls. Rule for the calls: active = growth percent below 10; inactive = the rest.

Tests used:
Assay in all cases: NCI-60 one-dose screen, 48 h (100 = growth as untreated, 0 = no growth, -100 = all killed)
Details in all cases: 10 µM unless noted
[1] = tested on: NCI-H23 lung
[2] = tested on: NCI-H226 lung
[3] = tested on: NCI-H322M lung
[4] = tested on: HOP-62 NSCLC
[5] = tested on: NCI-H460 lung
[6] = tested on: NCI-H522 lung
[7] = tested on: A549/ATCC NSCLC
[8] = tested on: 786-0 renal
[9] = tested on: COLO 205 colon
[10] = tested on: DU-145 prostate
[11] = tested on: K-562 leukemia
[12] = tested on: MALME-3M melanoma
[13] = tested on: MDA-MB-231 breast
[14] = tested on: RXF 393 renal
[15] = tested on: SF-268 CNS
[16] = tested on: SF-295 CNS
[17] = tested on: SF-539 CNS
[18] = tested on: UACC-257 melanoma
[19] = tested on: M14 melanoma

Measured: growth

Cc1ccccc1Nc1n[nH]c(Cc2ccccc2)n1
inactive: [1] 102% | [2] 100% | [3] 99.1% | [4] 94.6% | [5] 108% | [6] 58% | [7] 100% | [8] 105% | [9] 122% | [10] 103% | [11] 72% | [12] 101% | [13] 110% | [14] 108% | [15] 101% | [16] 103% | [17] 107% | [18] 92.7% | [19] 106%

O=C(NNC(=O)c1cccc(Cl)c1)c1ccccc1
inactive: [1] 108% | [2] 96.2% | [3] 107% | [4] 109% | [5] 106% | [6] 111% | [7] 97.6% | [8] 102% | [9] 116% | [10] 110% | [11] 114% | [12] 106% | [13] 113% | [14] 109% | [15] 108% | [16] 106% | [17] 107% | [18] 110% | [19] 112%

COc1cc2ncnc(Nc3ccc(S(=O)(=O)Nc4nccs4)cc3)c2cc1OCCCN1CCOCC1
inactive: [1] 104% | [2] 99.7% | [3] 102% | [4] 93.3% | [5] 105% | [6] 88.6% | [7] 103% | [8] 108% | [9] 103% | [10] 110% | [11] 106% | [12] 99.8% | [13] 99.2% | [14] 111% | [15] 98.3% | [16] 108% | [17] 98.6% | [18] 101% | [19] 107%

CCN(CC)CC(=O)Nc1c(C)ccc(N)c1C
inactive: [1] 101% | [2] 98.4% | [3] 90.2% | [4] 94.2% | [5] 108% | [6] 74.4% | [7] 100% | [8] 93.4% | [9] 97.6% | [10] 107% | [11] 128% | [12] 90.5% | [13] 107% | [14] 116% | [15] 102% | [16] 97% | [17] 99.6% | [18] 105% | [19] 101%

O=C(Nc1ccc(Br)cc1)Nc1cccc(Br)c1
active: [6] -28.5% | [11] 4.34%
inactive: [1] 18.4% | [2] 53.1% | [3] 55.4% | [4] 56.6% | [5] 12.2% | [7] 32.1% | [8] 68.6% | [9] 28.1% | [10] 30.7% | [12] 60.2% | [13] 66.6% | [14] 105% | [15] 69% | [16] 28.1% | [17] 76.6% | [18] 36.3% | [19] 24.1%

C=C1C(=O)O[C@H]2[C@H]1CC/C(COC(=O)NCc1ccc(Cn3c(=O)sn(CCCl)c3=O)cc1)=C\CC[C@@]1(C)O[C@@H]21
inactive: [1] 103% | [2] 79.8% | [3] 95.1% | [4] 75.3% | [5] 97.8% | [7] 86% | [8] 32.4% | [10] 36.9% | [13] 73.5% | [15] 85.2% | [16] 107% | [17] 83.1% | [18] 49.8% | [19] 29.5%
active: [6] -68% | [9] -48.1% | [11] -13% | [12] -28.3% | [14] 5.98%

CCCCc1nc(Cl)c(C2CC(c3ccc(S(N)(=O)=O)cc3)=NN2c2cc(Cl)cc(Cl)c2)[nH]1 (configuration not stated)
inactive: [1] 51.9% | [2] 39% | [3] 77.7% | [4] 61.8% | [5] 13.9% | [6] 22.7% | [7] 36.5% | [8] 53.6% | [9] 32.2% | [10] 70.8% | [11] 16% | [12] 65.3% | [13] 35.2% | [14] 48.4% | [15] 49.4% | [16] 50.3% | [17] 91.4% | [18] 55.4% | [19] 18.7%

C=C[C@H]1CCC/C=C/[C@@H]2C[C@H](O)C[C@H]2[C@H](O)/C=C/C(=O)O1
inactive: [4] 33.3% | [16] 17.2% | [17] 35.2%
active: [1] -19.1% | [2] 3.22% | [3] -7.72% | [5] 7.05% | [6] -37.8% | [7] 8.51% | [8] -53.5% | [9] -83.1% | [10] 5.86% | [11] 9.93% | [12] -46.4% | [13] -74% | [14] -15.2% | [15] 7.6% | [18] 4.69% | [19] -10.6%
